From PubChem BioAssay
Pf growth 48h – P. falciparum growth inhibition at 48 hours (one generation) | AID 504832 | 310,000 compounds, 5.9% hits | P. falciparum luciferase growth in erythrocytes, 48 h | Potency, µM (top dose mostly 28.7 µM), most hits filed as inhibitors; active means well fitted inhibition curve with a large enough effect; inconclusive means small, poorly fitted or top-dose-only effect, or another doubt; inactive means no such curve, though single readings can be large or run the other way
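Erythrocytes infected with P. falciparum carrying an integrated firefly luciferase reporter (2% hematocrit, 0.1% parasitemia final) were exposed to compounds in RPMI 1640 with 0.5% Albumax at 37 C, 5% CO2. Growth inhibition was scored as reduced luminescence.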
Pf growth 96h – P. falciparum growth inhibition at 96 hours | P. falciparum luciferase reporter growth, 96 h | Potency, µM (doses to about 28.7 µM), actives largely listed as inhibitors | 320,000 compounds, 6.9% hits | AID 504834; active means well fitted inhibition curve with a large enough effect; inconclusive means small, poorly fitted or top-dose-only effect, or another doubt; inactive means no such curve, though single readings can be large or run the other way
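Infected RBCs, 2% Hct / 0.05% parasitemia final; luciferase-reporter P. falciparum; cpd 96 h, 37 C, 5% CO2; luciferase detection reagent; luminescence.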
SARS PLpro yeast – SARS-CoV PLP inhibition in yeast | S. cerevisiae expressing SARS-CoV PLpro, growth rescue | Potency, µM (titrated, usually from 32.9 µM), most hits filed as activators | 330,000 compounds, 0.19% hits | AID 485353; further: nearly all actives have a fitted effect of over 55% in size
NS1 inh – blocks influenza NS1 protein function. Potency, µM (doses to about 46.1 µM). AID 2326. 270,000 compounds, 0.4% hits; further: actives are rising curves; nearly all actives have a fitted effect of over 50% in size
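A cell-based growth assay was used: compounds that relieve NS1-induced slow growth of budding yeast raise OD600. Assay medium was yeast nitrogen base with ammonium sulphate and -URA supplement, pH 6.0, with 2% galactose.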
RE007 growth inh – less growth of the S. pombe RE007 Vpr strain. S. pombe RE007 Vpr strain, BacTiter-Glo ATP luminescence, 24 h. Potency, µM (series often up to 92.2 µM), actives largely listed as inhibitors. 360,000 compounds, 0.21% hits. AID 651644; active means well fitted falling curve with a large enough effect; inconclusive means small, poorly fitted or top-dose-only effect; inactive means no such curve, though single readings can be large or run the other way; further: nearly all actives have a fitted effect of over 50% in size
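Fission yeast strain RE007, carrying one chromosomally integrated HIV-1 vpr copy, was seeded at OD 0.01 in PMG+AL medium with 23 nL pinned compound. After 24 h at 30 °C and 99% humidity, viability was read by BacTiter-Glo luminescence.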
Large screens that a line does not name were inactive; ! = not active in a repeat. Sampled rows, rich in hits. Any-hit rate of the full collection: about 9.5%. Unless noted, the call rests on the fitted dose curve.

COCc1cc(C)nc(SCC(=O)Nc2cccc3cccnc23)c1C#N	Pf growth 96h 12µM
N=c1c2c(ncn1CCN1CCOCC1)Oc1ccc3ccccc3c1C2c1ccccc1 (stereo unspecified)	Pf growth 96h 4.7µM (no result: Pf growth 48h)
N#C/C=C(/N)c1ccc(Br)cc1	Pf growth 48h 13µM, Pf growth 96h 10µM
COc1ccc([C@H]2CC(=O)C=C(c3ccc(C)c4ccccc34)C2)cc1	Pf growth 48h inconclusive, Pf growth 96h 1.17µM (no result: NS1 inh)
NC(=O)c1c(NC(=O)CSc2nnc(-c3ccco3)n2-c2ccccc2)sc2c1CCC2	NS1 inh 1.4µM
COc1ccccc1N1CCN(C(=O)C2CCCN(S(=O)(=O)c3ccc4c(c3)oc(=O)n4C)C2)CC1 (stereo unspecified)	Pf growth 48h 12µM
CCC(=O)O[C@@H]1CC(=O)O[C@H](C)CC=CC=C[C@@H](O)[C@H](C)C[C@H](CC=O)[C@H](O[C@H]2O[C@H](C)[C@@H](O[C@H]3C[C@@](C)(O)[C@@H](OC(=O)CC)[C@H](C)O3)[C@H](N(C)C)[C@H]2O)[C@H]1OC	Pf growth 48h inconclusive, Pf growth 96h 0.83µM (no result: RE007 growth inh)
O=C(OCc1ccccn1)c1ccc(COc2ccc3ccccc3c2)o1	none
COc1ccccc1CCNC1CCC(C(C)(C)C)CC1 (stereo unspecified)	Pf growth 48h 2.3µM, Pf growth 96h 2.6µM
C=CCOc1ccc(-c2nc3c(c(=O)[nH]c(=O)n3CCCC)n2C)cc1Br	none
COc1ccc2[nH]c(=O)c(CN(Cc3nnnn3Cc3ccccc3)CC3CCCO3)cc2c1 (stereo unspecified)	Pf growth 48h inconclusive
COCCN1C(=O)/C(=C/c2ccc(Oc3ccc([N+](=O)[O-])cn3)c(OC)c2)SC1=Nc1ccccc1	Pf growth 96h 1.47µM
Fc1ccc(CNc2ccc(N3CCN(Cc4ccccc4)CC3)cc2)cc1	Pf growth 96h 9.3µM
CCc1[nH]nc2c1C(c1cccc(OC(=O)N3CCOCC3)c1)C(C#N)=C(N)O2 (stereo unspecified)	none
Cc1nc2ccccc2c(=O)n1NC(=O)c1ccc(Cl)c(Cl)c1	Pf growth 96h inconclusive
CC(C)(C)c1cc(CCC(=O)NN)cc(C(C)(C)C)c1O	Pf growth 48h inconclusive (no result: NS1 inh)
O=C(O)c1ccc(NC(=S)NC(NC(=O)c2ccco2)C(Cl)(Cl)Cl)cc1 (stereo unspecified)	none (no result: Pf growth 48h)
COc1ccccc1-c1nnc(SCC(=O)NCc2cccs2)n1N	none (no result: NS1 inh)
O=C(CSc1ccc([N+](=O)[O-])cn1)Nc1cc(C(F)(F)F)ccc1N1CCOCC1	Pf growth 48h 5.22µM
N#CC1(c2ccccc2)CCN(C2CC(=O)N(c3cccc(F)c3)C2=O)CC1 (stereo unspecified)	Pf growth 96h 8.3µM, RE007 growth inh inconclusive
Cc1cccc(NC(=O)CSCC(=O)N(C)Cc2c(F)cccc2Cl)c1	Pf growth 48h inconclusive, Pf growth 96h 13µM (no result: NS1 inh)
NC(=O)[C@@H]1CCCN1C(=O)c1ccc2nc(Cc3cccc(Cl)c3)oc2c1	Pf growth 96h 10µM
Cc1ccc(C)c(S(=O)(=O)N2CCCOC2CNC(=O)C(=O)NCCc2ccccc2)c1 (stereo unspecified)	Pf growth 48h inconclusive, Pf growth 96h inconclusive
CCOc1cc(/C=N/Nc2cc(C)nc(-n3nc(C)cc3C)n2)ccc1O	Pf growth 48h 0.37µM, Pf growth 96h 1.7µM
O=C(O)CCCc1ccc2ccc3ccccc3c2c1	none (no result: Pf growth 48h, Pf growth 96h, SARS PLpro yeast, RE007 growth inh)
COc1ccccc1N(CC(O)CN1CCC(C)CC1)S(=O)(=O)c1ccccc1 (stereo unspecified)	Pf growth 96h inconclusive
O=C(O)CCCN1C(=O)/C(=C\C(Cl)=C\c2ccccc2)SC1=S	Pf growth 48h 9.3µM, Pf growth 96h inconclusive
COc1ccc(N2CC(C)Cn3c2nc2c3c(=O)n(Cc3ccccc3)c(=O)n2C)c(OC)c1 (stereo unspecified)	Pf growth 48h inconclusive, Pf growth 96h 8.3µM (no result: NS1 inh)
Cc1ccc2nc3sc(C(=O)Nc4c(C)[nH]c(=O)[nH]c4=O)c(N)c3cc2c1	Pf growth 96h 8.28µM
Cc1nc(N)sc1-c1csc(Nc2cccc(C(=O)O)c2)n1	none
Cc1ccc(CN2CC(C(=O)N3CCN(c4ccccc4Cl)CC3)CC2=O)cc1 (stereo unspecified)	Pf growth 48h 6.6µM, Pf growth 96h 12µM (no result: NS1 inh)
